Several values for one entry are separate records, joined by “and”; a condition that tells them apart may be missing. Equal values may be shown once. Inconclusive results are not listed. A call without a number means that no potency is given here. The source holds several records for some structures; these can differ, active in one and inactive in another. Activity calls are given as the source filed them. Calls come from the whole dose curve; as a rule, active = well fitted cell-killing curve with a large enough effect; inconclusive = small, poorly fitted or top-dose-only effect, or effect the other way; inactive = no such curve, though single readings can be large or run the other way.
Experiment: Viability qHTS for spleen associated tyrosine kinase inhibitor (SYKi) naive MV4-11 cells (AID 1963823); note: nearly all actives have a fitted effect of over 40% in size
Conditions: MV4-11 AML viability, CellTiter-Glo luminescence, 72 h; series mostly up to 45 µM
How it was run: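 In this viability screen, compounds acted on SYK inhibitor naive MV4-11 cells for three days (72 hr, 37 C). Remaining viable cells were measured by CellTiter-Glo luminescence following a 10 min room-temperature development.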
Potency is the fitted concentration of half-maximal effect.

Row | Compound | Potency
1 | C=C(C)[C@H]1Cc2c(ccc3c2O[C@@H]2COc4cc(OC)c(OC)cc4[C@@H]2C3=O)O1 | 0.0376 µM (active)
2 | C[N+]1(CCC(C(N)=O)(c2ccccc2)c2ccccc2)CCCCC1 | inactive
3 | CC(=O)OCC1=C(C(=O)O)N2C(=O)[C@@H](N)[C@H]2SC1 | inactive
4 | O=C(O)COc1nc(Cl)c(Cl)cc1Cl | inactive
5 | CCN(CC)C(=O)N[C@@H]1C=C2c3cccc4[nH]cc(c34)C[C@@H]2N(C)C1 | inactive
6 | O=C(Oc1ccc([N+](=O)[O-])cc1)N1CCC(C(O)(c2ccc3c(c2)OCO3)c2ccc3c(c2)OCO3)CC1 | inactive
7 | CC[C@H]1C[C@H]2[C@@H]3CCC4=CC(=O)CC[C@@H]4[C@H]3CC[C@]2(C)[C@H]1O | 18.8 µM (active)
8 | Cc1ccc(S(=O)(=O)N[C@@H](CCCCN)C(=O)CCl)cc1 | inactive
9 | CCN1CCN(C(=O)Cc2ccc(Nc3ncc(F)c(Nc4ccc(C(=O)Nc5ccccc5Cl)cc4)n3)cc2)CC1 | 0.468 µM (active)
10 | CCOP(=S)(OCC)O/N=C(\C#N)c1ccccc1 | inactive
11 | Cc1cccc(C)c1NC(=O)CN1CCCC1=O | inactive
12 | COP(=S)(OC)Oc1ccc(S(N)(=O)=O)cc1 | inactive
13 | C[C@]12CCC(=O)C=C1CC[C@@H]1[C@@H]2CC[C@]2(C)C(=O)CC[C@@H]12 | inactive
14 | CO[C@]12CC[C@@]3(C[C@@H]1[C@](C)(O)C(C)(C)C)[C@@H]1Cc4ccc(O)c5c4[C@@]3(CCN1CC1CC1)[C@H]2O5 | 21.5 µM (active)
15 | Cc1c(N)nc([C@H](CC(N)=O)NC[C@@H](N)C(N)=O)nc1C(=O)N[C@H](C(=O)N[C@@H](C)[C@H](O)[C@@H](C)C(=O)N[C@@H](C(=O)NCCc1nc(-c2nc(C(=O)NCCC[S+](C)C)cs2)cs1)[C@@H](C)O)C(O[C@H]1O[C@H](CO)[C@H](O)[C@@H](O)[C@H]1O[C@H]1O[C@H](CO)[C@@H](O)[C@H](OC(N)=O)[C@@H]1O)c1cnc[nH]1 (some centres undefined) | inactive
16 | CC(=O)Nc1ccc(OC[C@](C)(O)C(=O)Nc2ccc([N+](=O)[O-])c(C(F)(F)F)c2)cc1 | 16.6 µM (active)
17 | CCNC(=O)CC1N=C(c2ccc(Cl)cc2)c2cc(OC)ccc2-n2c(C)nnc21 (centres undefined) | 14.8 µM (active) and inactive and 517 nM (active)
18 | COc1nn(CSP(=S)(OC)OC)c(=O)s1 | 38.6 µM (active)
19 | CCCC(C)C1(CC)C(=O)N=C(S)NC1=O (centres undefined) | inactive
20 | COc1cccc2c1C(=O)c1c(O)c3c(c(O)c1C2=O)C[C@@](O)(C(=O)CO)CC3OC1CC(N2CCOC(OC)C2)C(O)C(C)O1 (some centres undefined) | 0.0027 µM (active)
21 | CCO[C@H]1O[C@@H]2OC3(C)CC[C@H]4[C@H](C)CC[C@@H]([C@H]1C)[C@@]24OO3 | 4.22 µM (active)
22 | Nc1ccc(Cl)cc1C(=O)c1ccccc1F | inactive
23 | CCOP(=S)(OCC)Oc1ccc2c(C)c(Cl)c(=O)oc2c1 | inactive
24 | NC(=O)CS(=O)C(c1ccccc1)c1ccccc1 (centres undefined) | inactive
